The list is not random: actives were taken first. Their share in the collection is about 1.3%.
TRPV1 potentiator: enhances activation of the human vanilloid receptor TRPV1 | TRPV1-expressing cells, Fluo-8 calcium influx, capsaicin EC20 potentiation | potentiation, % at 8.33 µM | 0.02% of 320,000 active | AID 540277; in the data active means potentiation above about 80%; inconclusive means between about 30% and that limit
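Fluo-8 calcium influx in TRPV1-expressing cells, kinetic read (ex 480/em 520 nm). Compound added and read 3 min for agonist activity, followed by capsaicin at EC20 final and 2 min further read for enhancement.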
MBNL1-CUG inh: inhibitors of human MBNL1 binding to CUG repeat RNA. Q9NR56. TR-FRET MBNL1-His/biotin-(CUG)12 binding, 665/545 ratio. Potency, µM (doses to about 57.5 µM), usual class: inhibitors. 0.036% of 280,000 active. AID 2675; active means well fitted inhibition curve with a large enough effect in the signal ratio, with a control signal flat, not every such curve was filed as active; inconclusive means small, poorly fitted or top-dose-only effect, or effect the other way, or a change in a side signal; inactive means no such curve, though single readings can be large or run the other way; the % refers to the signal ratio
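His-tagged MBNL1 binding to biotinylated (CUG)12 RNA was measured by TR-FRET using terbium anti-His antibody (0.055 ng/ul final) and streptavidin-XL665 (5 nM final). Compounds were titrated 92 nM to 58 uM; 60 min at room temperature.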
KCNH2 3.1 inh: blocks the human KCNH2 3.1 channel isoform; activity change, % (tested at about 1.8 µM); U2OS KCNH2 3.1, thallium flux FluxOr; active compounds read low; AID 720553; 0.95% of 340,000 active;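 active means maximum activity change below -70%; inconclusive means maximum activity change from -70% to -50%; inactive means maximum activity change above -50%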;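 further: thallium influx rate constant from kinetic fluorescence after stimulation buffer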
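Channel expression came from 3.1 mutant virus (1.77 x 10^8 /mL) applied to suspended U2OS cells for 4 h. Flux was tracked with FluxOr dye plus Red40 quencher, and kinetic rate constants normalized to controls.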
hERG WT inh: inhibitors of human wildtype KCNH2 potassium channel. U2OS, BacMam KCNH2, thallium flux FluxOr; active compounds read low. activity change, % at 1.84 µM. 0.37% of 340,000 active;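 active means maximum activity change below -70%; inconclusive means maximum activity change between -70% and -50%; inactive means maximum activity change above -50%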
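U2OS cells were transduced with wild-type KCNH2 virus (2.03 x 10^8 / mL) for 4 h at room temperature, then cultured overnight at 37 C. Thallium flux was read with FluxOr dye. Rate constants were normalized to DMSO controls.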
TRPV1 agonist: human TRPV1 agonism; 0.19% of 320,000 active; TRPV1-expressing cells, Fluo-8 calcium influx, agonist mode; Q8NER1; activation, % at 8.33 µM; in the data active means activation above about 80%; inconclusive means between about 30% and that limit
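Cells expressing TRPV1 were dye-loaded with Fluo-8 and read kinetically: 10 s baseline, 3 min after compound (agonist portion), then 2 min after EC20 capsaicin (allosteric enhancer portion). Calcium-bound dye fluorescence at 480/520 nm.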
Of the large screens only hits and unclear results are named; the others gave an inactive call.

CCOC(=O)c1ccc(NC(=O)Nc2ccc3c(c2)OCCO3)cc1	hERG WT inh -76
CCN(CC)c1ccc2cc(-c3nnc(-c4ccccc4)o3)c(=O)oc2c1	hERG WT inh -96, TRPV1 agonist 101
CCN1CCN(Cc2ccc(NC(=O)c3cc(NC(=O)C(=O)c4c[nH]c5ccccc45)cc(OC)c3)cc2C(F)(F)F)CC1	TRPV1 potentiator inconclusive
CCCNC(=O)c1ccc(N2CCC3(CC2)CC(c2cccc(Br)c2)=NO3)c(NC(=O)c2cccc(OC)c2)c1	KCNH2 3.1 inh -71.8 (no result: MBNL1-CUG inh)
Cn1c(COc2ccccc2)nnc1SCC(=O)c1cccc([N+](=O)[O-])c1	MBNL1-CUG inh inconclusive, KCNH2 3.1 inh -92.1
COCCNC(=O)c1ccc(CN2CCOCC2)cc1	hERG WT inh -133
O=C(NNC(=O)c1ccccc1O)c1ccc(Br)cc1	none
Cc1ccccc1-c1ccc(C(=O)NCc2ccccc2)o1	TRPV1 agonist inconclusive
CC(C)N(C(=O)Cn1c(SCC(=O)NCc2ccc3c(c2)OCO3)nc2ccccc21)C(C)C	hERG WT inh -122
COc1ccccc1NCCC(=O)OCC(=O)Nc1ccccc1F	none (no result: TRPV1 potentiator, MBNL1-CUG inh, TRPV1 agonist)
O=C(CCc1nnc(CCCc2ccccc2)o1)NCC(F)(F)F	TRPV1 potentiator inconclusive, KCNH2 3.1 inh -181.6, hERG WT inh -240.3
CSc1ccccc1C(=O)C1CCCN(C(=O)c2cccc(Cn3cccn3)c2)C1 (configuration not stated)	none (no result: TRPV1 potentiator, MBNL1-CUG inh, TRPV1 agonist)
O=C(c1cc2ccccc2oc1=O)N(Cc1cccs1)C1CCS(=O)(=O)C1 (configuration not stated)	KCNH2 3.1 inh -162.8, hERG WT inh -174.2
O=c1cc(N/N=C/c2ccccc2)[nH]c(=O)[nH]1	none (no result: TRPV1 potentiator, MBNL1-CUG inh, TRPV1 agonist)
O=C(O)Cn1c(CC(=O)N2CCCC2)nc2ccccc21	KCNH2 3.1 inh -169
O=C(CN1CCCCC1)N/N=C/c1ccccc1OCc1ccccc1	KCNH2 3.1 inh -81
NS(=O)(=O)c1ccc(CCNCc2ccccc2OCc2ccc(Cl)cc2)cc1	KCNH2 3.1 inh -71
O=C(CN1CCN(S(=O)(=O)c2ccc(Br)cc2)CC1)Nc1ccc(F)cc1	none
CN1CCN(c2nc(-c3ccco3)cc(C(F)(F)F)n2)CC1	none
COc1ccccc1NC(=S)NCCc1c[nH]c2ccccc12	none
S=C(Nc1ccc(Br)cc1Cl)N1CCCC1	TRPV1 agonist inconclusive
Cc1cc(NCCCn2ccnc2)n2ncc(-c3ccc(Cl)cc3)c2n1	KCNH2 3.1 inh -73.1
O=C(Cn1c(NCCO)nc2ccccc21)c1ccc([N+](=O)[O-])cc1	TRPV1 potentiator inconclusive, MBNL1-CUG inh inconclusive
O=C(N/N=C/c1ccc(N2CCOCC2)c([N+](=O)[O-])c1)c1ccc(F)cc1	MBNL1-CUG inh inconclusive
CC(=O)NCCc1ccc(S(=O)(=O)Nc2cccnc2)cc1	none
O=C(c1ccc2nc(Cc3ccccc3F)oc2c1)N1CC[C@H](O)C1	none
COc1ccc(C(=O)NC(=S)Nc2ccc(CN3CCCCC3)cc2)cc1Cl	TRPV1 potentiator inconclusive
C#CCOCCOCCOCCNc1nc(N2CCN(C(=O)Cn3cc(CCCCN)nn3)CC2)nc(N2CCN(C(=O)[C@H](C)n3cc(CCCN=C(N)N)nn3)CC2)n1	none (no result: KCNH2 3.1 inh, hERG WT inh)
COc1ccc(/C(O)=C2/C(=O)C(=O)N(c3ccccn3)C2c2ccc(F)cc2)cc1 (configuration not stated)	none
O=S(=O)(c1ccccc1)N1N=C(c2ccccc2)CC1c1ccccc1F (configuration not stated)	none
COc1ccc(-n2cnnc2SCC(=O)NC2CCCc3ccccc32)cc1 (configuration not stated)	none
CCOC(=O)c1ccc(NC(=O)N2CCN(CCc3ccccc3)CC2)cc1	TRPV1 agonist inconclusive
COc1cc(NC(=O)c2cc3ccccc3o2)ccc1NC(=O)c1ccco1	KCNH2 3.1 inh -81.5
COc1ccc(CCNC(=O)CSCc2ccc([N+](=O)[O-])cc2)cc1OC	KCNH2 3.1 inh -206, hERG WT inh -129
c1coc(-c2nc3cc4ccccc4cc3nc2-c2ccco2)c1	none (no result: MBNL1-CUG inh, KCNH2 3.1 inh, hERG WT inh)
Fc1ccc(C(CCNCc2ccccn2)c2ccc(Cl)cc2)cc1 (configuration not stated)	KCNH2 3.1 inh -91, hERG WT inh -89
CN1CCN(c2ccc(NC(=O)c3ccc(-c4ccc(Br)cc4)o3)cc2)CC1	MBNL1-CUG inh inconclusive, KCNH2 3.1 inh -70.8
COc1ccc(C2CC(c3ccc(Cl)cc3)Nc3nc(NC(=O)c4ccco4)nn32)cc1 (configuration not stated)	KCNH2 3.1 inh -71
O=c1oc2ccc3ccccc3c2cc1-c1nnc(-c2ccccc2)o1	none
O=C(NCCN1CCN(c2ccccc2)CC1)Nc1ccc(Cl)cc1	none
Cc1ccc(S(=O)(=O)N2CCN(CC(=O)Nc3ccc([N+](=O)[O-])cc3)CC2)cc1C	KCNH2 3.1 inh -92, hERG WT inh -76 (no result: MBNL1-CUG inh)
Cc1ccc(NC(=O)c2ncn(CCCN3CCN(Cc4cccc5ccccc45)CC3)n2)cc1C	KCNH2 3.1 inh -72.0 (no result: TRPV1 potentiator, MBNL1-CUG inh, TRPV1 agonist)
COc1cc2c(cc1OC)[C@@H](NC(=O)Cc1ccc(F)cc1)[C@H](OCc1ccccc1)C2	KCNH2 3.1 inh -131 (no result: TRPV1 potentiator, MBNL1-CUG inh, TRPV1 agonist)
CC1CN(CC(O)COc2ccc(C#N)cc2)CCN1CC(O)COc1ccc(C#N)cc1 (configuration not stated)	KCNH2 3.1 inh -102, hERG WT inh -118
COc1ccc(CN(C)C[C@@H]2OCc3cnnn3CCCC(=O)N([C@H](C)CO)C[C@H]2C)cc1	none (no result: TRPV1 potentiator, MBNL1-CUG inh, TRPV1 agonist)
CN1CCN(c2ccc(NC(=S)NC(=O)c3cccc4c(Cl)cccc34)cc2)CC1	KCNH2 3.1 inh -90.6
COc1ccc(C(=O)NCCC2=CCCCC2)cc1[N+](=O)[O-]	MBNL1-CUG inh inconclusive, TRPV1 agonist 88
Cc1cc(C)c2nc(-c3ccccn3)cc(C(=O)NCc3cc(C)n(C)n3)c2c1	TRPV1 agonist 87.5
Clc1ccc(CN2C3=NCCN3c3ccccc32)cc1Cl	KCNH2 3.1 inh -75
CCCn1nc(NC(=O)COC)c2cc3cc(C)ccc3nc21	TRPV1 potentiator inconclusive, MBNL1-CUG inh inconclusive (no result: hERG WT inh)
O=C(O)Cn1c(SCCOc2ccccc2)nc2ccccc21	none
O=C1OC(Nc2cc(Br)cc3cccnc23)c2ccccc21 (configuration not stated)	MBNL1-CUG inh inconclusive
COc1ccc(OCC(=O)Nc2ccc3c(c2)nc(CCN2CCCCC2)n3C)cc1	KCNH2 3.1 inh -72
CC(C)(C)NC(=O)NC(=O)CN1CCCc2ccccc21	KCNH2 3.1 inh -88
O=C(COc1ccccc1)Nc1cccc(-c2nc3cc4ccccc4cc3[nH]2)c1	none (no result: KCNH2 3.1 inh)
CCOc1ccc(NC(=O)Cn2nnc(C(=O)NCc3ccc4c(c3)OCO4)c2N)cc1	none
O=C(COC(=O)c1ccc(-n2cnnn2)cc1)c1ccc(Br)cc1	KCNH2 3.1 inh -83.2, hERG WT inh inconclusive (no result: MBNL1-CUG inh)
Cc1cc(C)nc(SCC(CSc2nc(C)cc(C)n2)C(=O)O)n1	none
CC(C)c1ccc(/C=C/C(=O)N2CCOCC2)cc1	TRPV1 agonist 94
